Test results: the supplement of paper PMC5641865, “A screen for kinase inhibitors identifies antimicrobial imidazopyridine aminofurazans as specific inhibitors of the Listeria monocytogenes PASTA kinase PrkA” (The Journal of Biological Chemistry, 2017)
± gives the standard deviation of the averaged measurements.

system: Listeria monocytogenes 10403S; assay: growth inhibition relative to ceftriaxone-alone control; higher = stronger potentiation of ceftriaxone growth inhibition; conditions: 10 µM; ceftriaxone 1 ug/ml; 12 h
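Further: End-point A600 read in BHI broth at 37 °C with 2% DMSO, inhibition computed as (1 − OD with compound plus ceftriaxone ÷ OD with ceftriaxone only) × 100.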

Point of comparison: `CC(C)(C)c1cc(/C=C(\C#N)C(N)=S)cc(C(C)(C)C)c1O` [Tyrphostin AG 879 (AG 879)], growth inhibition 72.8 ± 30%. Against it:
- O=C(O)[C@]1(Cc2cccc(Nc3nccs3)n2)CC[C@@H](Oc2cccc(Cl)c2F)CC1 — within error, 89.4 ± 3%
- Fc1cccc(COc2ccc(Nc3ncnc4cc(-c5ccc[nH]5)sc34)cc2Cl)c1 — lower, 7.47 ± 4%
- Cn1cc(-c2ccc3ncc(Cc4ccc5ncccc5c4)n3n2)cn1 — lower, -1.22 ± 3.1%
- NC(=O)Cc1ccccc1Oc1nccc(-c2c(-c3ccc(F)cc3)ncn2C2CCNCC2)n1 — lower, -2.82 ± 0.75%
- CNC(=O)c1cncc(/C=C/c2ccccc2C)c1 — lower, 25.3 ± 14%
- Nc1ccc(-c2ccc3ncc4ccc(=O)n(-c5cccc(C(F)(F)F)c5)c4c3c2)cn1 [Torin 2] — lower, -20 ± 12%
- Cc1cccc(-c2n[nH]cc2-c2ccc3ncccc3n2)n1 — lower, -9.12 ± 7.3%
- Clc1ccc(C2(c3ccc(-c4cn[nH]c4)cc3)CCNCC2)cc1 — within error, 100 ± 1.4%
- Nc1nccc(Oc2ccc(NC(=O)c3c[nH]cc(-c4ccc(F)cc4)c3=O)cc2F)c1Cl — lower, 1.11 ± 36%
- CCOc1cc2ncc(C#N)c(Nc3ccc(OCc4ccccn4)c(Cl)c3)c2cc1NC(=O)/C=C/CN(C)C [Neratinib (HKI-272)] — lower, 12.3 ± 9.7%
- O=C1Nc2ccccc2C1=C1CCc2cc(O)ccc21 — lower, 7.57 ± 3.2%
- COc1cc2ncn(-c3cc(OCc4cccs4)c(C(N)=O)s3)c2cc1OC — lower, -10.4 ± 16%
- CNC(=O)c1ccc(C)c(-n2c(C)cc(OCc3ccc(F)cc3F)c(Br)c2=O)c1 — within error, 35.2 ± 11%
- COC(=O)Nc1ccc(-c2nc(N3CCOCC3)c3cnn(C4CCN(C(=O)OC)CC4)c3n2)cc1 — lower, -59.1 ± 10%
- N#C/C(=C\c1ccc(O)c(O)c1)C(=O)NCc1ccccc1 — within error, 28.7 ± 25%
- Cc1nn(C)c2cc(N(C)c3ccnc(Nc4cccc(S(N)(=O)=O)c4)n3)ccc12 — lower, 10.1 ± 1.2%
- O=c1cc(N2CCOCC2)oc2c(-c3ccccc3)cccc12 — within error, 27.4 ± 29%
- CN(C)C/C=C/C(=O)Nc1cc2c(Nc3ccc(F)c(Cl)c3)ncnc2cc1O[C@H]1CCOC1 [Afatinib (BIBW2992)] — within error, 45.41 ± 0.44%
- Fc1ccc(-c2ncn(C3CCNCC3)c2-c2ccnc(Oc3ccc(Oc4ccccc4)cc3)n2)cc1 — lower, 12.2 ± 24%
- COc1cc(Nc2nccc(-c3cnn4ncccc34)n2)cc(OC)c1 — lower, -13.8 ± 16%
- O=C1NC(=O)C(c2cccc(Cl)c2)=C1Nc1ccc(Cl)c(C(=O)O)c1 — lower, 9.83 ± 0.41%
- COc1ccc2cc(-c3c(-c4ccncc4)nc(-c4ccc([S+](C)[O-])cc4)n3C)ccc2c1 (stereo not drawn) — lower, 12 ± 0.7%
- Fc1cccc(COc2ccc(Nc3ncnc4sc(-c5cccs5)cc34)cc2Cl)c1 — lower, -4.36 ± 4.4%
- Cc1ccc(-c2cc3c(NC(=O)C4CC4)ncnc3o2)cc1 — lower, -3.41 ± 5.3%
- c1ccc(Cc2nc3ccc(Nc4ncnc5ccccc45)cc3[nH]2)cc1 — lower, -14.5 ± 19%
- CCN(CC)CCCCNc1ncc2cc(-c3cc(OC)cc(OC)c3)c(NC(=O)NC(C)(C)C)nc2n1 — lower, 23.2 ± 6.8%
- CN(C)CCOc1ccc(-c2cc(-c3ccc4c(c3)CCC4=NO)c(-c3ccncc3)o2)cc1 — within error, 36.5 ± 39%
- COc1cc2ncn(-c3cc(OCc4ccccc4S(C)(=O)=O)c(C#N)s3)c2cc1OC — lower, 12.7 ± 3%
- O=C(Nc1cccc(Cl)c1)Nc1ncc(CCNc2ncnc3ccsc23)s1 — within error, 94.4 ± 2%
- Oc1cccc(-c2nc(-c3ccccc3)[nH]c2-c2ccncc2)c1 — lower, -3.01 ± 1.1%
- O=C(Nc1n[nH]c2cc(-c3cc(F)ccc3F)ccc12)C1CC1 — lower, -0.453 ± 13%
- NC(=O)c1sc(-n2cnc3ccc(C(F)(F)F)cc32)cc1OCc1ccccc1Br — lower, -2.79 ± 1.9%
- COc1cc(C)c(NC(=O)CN(C)C)cc1Nc1nc(Nc2cccc(F)c2C(N)=O)c2cc[nH]c2n1 — lower, -5.99 ± 8.5%
- O=C1Nc2ccccc2/C1=C/Nc1ccc(-n2cncn2)cc1 — lower, 0.116 ± 3.5%
- Cc1cc(Nc2nc(N[C@@H](C)c3ccc(F)cc3)c(C#N)cc2F)n[nH]1 — within error, 96.93 ± 0.13%
- CN1CCC(C(=O)Nc2n[nH]c3nc(-c4ccc(O)cc4)c(Br)cc23)CC1 — lower, -3.78 ± 12%
- CCS(=O)(=O)N1CC(CC#N)(n2cc(-c3ncnc4[nH]ccc34)cn2)C1 — lower, 20.4 ± 0.71%
